Screening data from PubChem.
Keap1-Nrf2 PPI: Keap1-Nrf2 protein-protein interaction inhibitors, primary screen, biochemical, fluorescence polarization, single point. Keap1 Kelch-Nrf2 peptide fluorescence polarization, 1536-well. inhibition, % at 9.4 µM. hit rate 0.15% among 340,000; in the data active = inhibition above about 12%;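 note: human Keap1 Kelch domain with fluorescein labeled Nrf2 9mer peptide probe; higher means more block of Keap1 binding to Nrf2 peptide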
Target sequence (Q14145 whole entry, looked up, the tested form may be a part): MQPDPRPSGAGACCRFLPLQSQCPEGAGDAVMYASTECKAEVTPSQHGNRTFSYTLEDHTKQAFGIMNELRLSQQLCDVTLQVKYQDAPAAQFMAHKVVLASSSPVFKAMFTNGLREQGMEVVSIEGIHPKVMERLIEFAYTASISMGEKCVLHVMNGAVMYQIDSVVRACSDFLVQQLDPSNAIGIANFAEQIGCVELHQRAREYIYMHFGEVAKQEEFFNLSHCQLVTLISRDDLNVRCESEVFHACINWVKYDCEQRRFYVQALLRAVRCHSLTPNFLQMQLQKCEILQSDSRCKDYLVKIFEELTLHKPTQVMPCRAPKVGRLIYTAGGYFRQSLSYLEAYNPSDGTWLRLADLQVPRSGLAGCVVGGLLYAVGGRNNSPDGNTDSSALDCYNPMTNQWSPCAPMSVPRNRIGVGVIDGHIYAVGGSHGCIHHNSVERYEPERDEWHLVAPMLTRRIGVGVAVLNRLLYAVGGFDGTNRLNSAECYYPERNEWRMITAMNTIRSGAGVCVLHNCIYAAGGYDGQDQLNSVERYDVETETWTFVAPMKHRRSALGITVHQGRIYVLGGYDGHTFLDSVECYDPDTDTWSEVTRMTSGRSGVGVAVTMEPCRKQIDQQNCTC
GLD-1 TGE inh: GLD-1/TGE RNA complex disruptors, primary screen, biochemical, fluorescence polarization; Female germline-specific tumor suppressor gld-1 (Caenorhabditis elegans), Q17339; purified GLD-1 + fluorescein TGE RNA; inhibition, % at 5.96 µM; hit rate 0.44% among 320,000;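 active = percent inhibition above a per-plate cutoff, the plate mean of test compounds plus 3 SD, cut at about 30% in these data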
Bcl-xL primary: inhibitors of human Bcl-xL, primary screen, biochemical, fluorescence polarization, HTS; inhibition, % at 10.9 µM; GST-Bcl-xL / FITC-Bim BH3 peptide fluorescence polarization; AID 2129, 2009; Bcl-2-like protein 1 (Homo sapiens), Q07817; hit rate 0.7% among 320,000;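 active = inhibition above the mean of all tested compounds plus 3 SD, cutoff set per campaign, cut at about 30% in these data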;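 note: inhibitors lower millipolarization by displacing the labeled peptide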
MCL1 BIM primary: inhibitors of MCL1 binding to BIM-BH3, primary screen, biochemical, fluorescence polarization | GST-MCL1 / FITC-Bim-BH3 fluorescence polarization | inhibition, % at 10.9 µM | hit rate 0.68% among 320,000 | AID 2057, 2009;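 active = inhibition above the mean inhibition of all tested compounds plus 3 SD, set per campaign, cut at about 40% in these data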;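 note: higher means more loss of mP so more displacement of Bim peptide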
E coli Lon inh: inhibitors of E. coli Lon protease, primary screen, biochemical, fluorescence polarization; P0A9M0; purified E. coli Lon protease; inhibition, % at 7.94 µM; hit rate 0.42% among 360,000; in the data active = inhibition above about 13%, passing the limit was not always enough
LANA DNA inh: inhibitors of KSHV C-LANA binding to DNA, primary screen, biochemical, fluorescence polarization, FAM-LBS DNA, MBP-C-LANA, single point; Kaposi's sarcoma herpesvirus LANA C-terminal domain (residues 932-1162) DNA binding; inhibition, % at 9 µM; hit rate 0.078% among 340,000; AID 504423, 2011;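 active = highest replicate inhibition at or above 60% at 9 µM, even if other replicates fall short; inactive = all replicates below 60% inhibition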
Bcl-xL conf: Bcl-xL inhibitors blocking Bim BH3 binding, confirmation, counter-screen for MCL1 inhibitor project, biochemical, fluorescence polarization; hit rate 54% among 1,700; shares compounds with MCL1 BIM primary; inhibition, % at 10.9 µM; GST-Bcl-xL / FITC-Bim BH3 peptide FP binding; AID 2166, 2009;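 active = inhibition above a cutoff equal to the mean inhibition of all tested compounds plus 3 SD, cut at about 30% in these data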
MCL1 BIM confirm: inhibitors of MCL1 binding to BIM-BH3, confirmation, biochemical, fluorescence polarization, triplicate; inhibition, % at 10.9 µM; hit rate 61% among 1,700; shares compounds with MCL1 BIM primary; AID 2168, 2009; GST-MCL1 / FITC-Bim-BH3 fluorescence polarization;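 active = inhibition above the average of all tested compounds plus 3 SD, cut at about 40% in these data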
GLD1 RNA confirm: GLD-1/TGE RNA binding inhibitors, retest, confirmation, biochemical, fluorescence polarization, triplicate; shares compounds with GLD-1 TGE inh; GLD-1/FL-TGE RNA fluorescence polarization; inhibition, % at 5.96 µM; hit rate 10% among 550; AID 2459, 2010;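 active = average inhibition across triplicates above the hit cutoff set in the primary screen, cut at about 32% in these data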
Numbers stand for hits. Only some compounds are listed: those with a hit (about 1.3% of all), similar ones and a draw of the others.

Results for COCCCNC(=O)c1c(N)n(-c2ccc3c(c2)OCO3)c2nc3ccccc3nc12 ?
Keap1-Nrf2 PPI: inactive; GLD-1 TGE inh: 49; Bcl-xL primary: 48; MCL1 BIM primary: 58; E coli Lon inh: inactive; LANA DNA inh: inactive; Bcl-xL conf: inactive; MCL1 BIM confirm: inactive; GLD1 RNA confirm: inactive

How did Cc1cc2cc3c(=O)[nH]c(=O)nc-3n(CC(O)C(O)C(O)CO)c2cc1C (stereo unspecified) do in these assays?
Keap1-Nrf2 PPI: inactive; E coli Lon inh: inactive; LANA DNA inh: inactive

Results for O=c1[nH]c(Nc2ccc(F)cc2)cc2ccccc12 ?
Keap1-Nrf2 PPI: inactive; GLD-1 TGE inh: 66; Bcl-xL primary: 54; MCL1 BIM primary: 66; E coli Lon inh: inactive; LANA DNA inh: inactive; Bcl-xL conf: inactive; MCL1 BIM confirm: inactive; GLD1 RNA confirm: inactive

Results for CCN(CC)S(=O)(=O)c1ccc2[nH]c(=O)cc(C(=O)Nc3cccc(C(C)=O)c3)c2c1 ?
Keap1-Nrf2 PPI: inactive; GLD-1 TGE inh: inactive; Bcl-xL primary: inactive; MCL1 BIM primary: inactive; E coli Lon inh: inactive; LANA DNA inh: inactive

Results for O=C1/C(=C\c2ccco2)NC(=S)N1c1ccccc1 ?
Keap1-Nrf2 PPI: inactive; GLD-1 TGE inh: 55; Bcl-xL primary: 34; MCL1 BIM primary: 50; E coli Lon inh: inactive; LANA DNA inh: inactive; Bcl-xL conf: inactive; MCL1 BIM confirm: inactive; GLD1 RNA confirm: inactive

How did Cc1ccccc1CS(=O)(=O)CCC(=O)NCCN1CCN(c2cccc(Cl)c2)CC1 do in these assays?
Keap1-Nrf2 PPI: inactive; GLD-1 TGE inh: 62; Bcl-xL primary: 62; MCL1 BIM primary: 59; E coli Lon inh: inactive; LANA DNA inh: inactive; Bcl-xL conf: inactive; MCL1 BIM confirm: inactive; GLD1 RNA confirm: inactive

What do the screens show for `c1ccc2c(-c3ccc4nncn4c3)cncc2c1`?
E coli Lon inh: inactive

How did Nc1cccc2c1C(=O)N(c1ccccc1)C2=O do in these assays?
Keap1-Nrf2 PPI: inactive; GLD-1 TGE inh: 70; Bcl-xL primary: 69; MCL1 BIM primary: 80; E coli Lon inh: inactive; LANA DNA inh: inactive; Bcl-xL conf: 65; MCL1 BIM confirm: 79; GLD1 RNA confirm: 67

Results for Cc1cc(Cl)n2c(nc3cc(F)c(F)cc32)c1C#N ?
Keap1-Nrf2 PPI: inactive; E coli Lon inh: inactive; LANA DNA inh: inactive

Results for O=C1C=C(Nc2cccc3cccnc23)c2ccccc2C1=O ?
Keap1-Nrf2 PPI: inactive; GLD-1 TGE inh: 34; Bcl-xL primary: 55; MCL1 BIM primary: 59; E coli Lon inh: inactive; LANA DNA inh: inactive; Bcl-xL conf: 45; MCL1 BIM confirm: 46; GLD1 RNA confirm: inactive

What do the screens show for `CCOCCc1nn2c(=O)cc(CSCC(=O)Nc3ccccc3)nc2s1`?
Keap1-Nrf2 PPI: inactive; GLD-1 TGE inh: inactive; Bcl-xL primary: inactive; MCL1 BIM primary: inactive; E coli Lon inh: inactive; LANA DNA inh: inactive

Results for CC(=O)N1N=C(c2ccc(C)cc2)CC1c1ccco1 (stereo unspecified) ?
Keap1-Nrf2 PPI: inactive; GLD-1 TGE inh: inactive; Bcl-xL primary: inactive; MCL1 BIM primary: inactive; E coli Lon inh: inactive; LANA DNA inh: inactive

What do the screens show for `CN(C)CCCNC(=O)/C(=C/c1ccc(-c2ccc([N+](=O)[O-])cc2)o1)NC(=O)c1ccccc1`?
Keap1-Nrf2 PPI: inactive; GLD-1 TGE inh: inactive; Bcl-xL primary: inactive; MCL1 BIM primary: inactive; E coli Lon inh: inactive; LANA DNA inh: inactive

How did Cc1ccc(-n2c(C)nc3c(cnn3-c3ccc(C)c(C)c3)c2=O)cc1C do in these assays?
Keap1-Nrf2 PPI: inactive; GLD-1 TGE inh: 75; Bcl-xL primary: 76; MCL1 BIM primary: 79; E coli Lon inh: inactive; LANA DNA inh: inactive; Bcl-xL conf: inactive; MCL1 BIM confirm: inactive; GLD1 RNA confirm: inactive

Results for CCOC(=O)c1ccc(NC(=O)CN(c2ccc(C)cc2)S(=O)(=O)c2c(C)n[nH]c2C)cc1 ?
Keap1-Nrf2 PPI: inactive; GLD-1 TGE inh: 74; Bcl-xL primary: 92; MCL1 BIM primary: 106; E coli Lon inh: inactive; LANA DNA inh: inactive; Bcl-xL conf: inactive; MCL1 BIM confirm: inactive; GLD1 RNA confirm: inactive

What do the screens show for `CCOC(=O)N1CCc2[nH]c3ccc(C)cc3c2C1`?
Keap1-Nrf2 PPI: inactive; GLD-1 TGE inh: 53; Bcl-xL primary: 66; MCL1 BIM primary: 63; E coli Lon inh: inactive; LANA DNA inh: inactive; Bcl-xL conf: inactive; MCL1 BIM confirm: inactive; GLD1 RNA confirm: inactive

How did C=C1c2cccc(O)c2C(O)=C2C(=O)[C@]3(O)C(O)=C(C(N)=O)C(=O)[C@@H](N(C)C)[C@@H]3[C@@H](O)[C@H]12 do in these assays?
Keap1-Nrf2 PPI: inactive; GLD-1 TGE inh: 36; Bcl-xL primary: 64; MCL1 BIM primary: 108; E coli Lon inh: inactive; LANA DNA inh: 75; Bcl-xL conf: 36; MCL1 BIM confirm: 87; GLD1 RNA confirm: inactive

Results for CC(C)NC(=O)c1c(CSc2ccccc2)noc1C(=O)NCc1ccccc1 ?
Keap1-Nrf2 PPI: inactive; GLD-1 TGE inh: inactive; Bcl-xL primary: inactive; MCL1 BIM primary: inactive; E coli Lon inh: inactive; LANA DNA inh: inactive

How did COc1cc2c(C#N)c(N3CCCCC3)nc(N)c2c(N)n1 do in these assays?
Keap1-Nrf2 PPI: inactive; GLD-1 TGE inh: inactive; Bcl-xL primary: inactive; MCL1 BIM primary: inactive; E coli Lon inh: inactive; LANA DNA inh: inactive

Results for Cc1ccc(C(=O)NNC(=O)c2ccc(NS(=O)(=O)c3cccs3)cc2)o1 ?
Keap1-Nrf2 PPI: inactive; GLD-1 TGE inh: 46; Bcl-xL primary: 61; MCL1 BIM primary: active; E coli Lon inh: inactive; LANA DNA inh: inactive; Bcl-xL conf: inactive; MCL1 BIM confirm: inactive; GLD1 RNA confirm: inactive

Results for CCOc1cccc2c1OC1(C)CC2NC(=O)N1c1cccc(C(=O)N2CCN(c3ccccn3)CC2)c1 (stereo unspecified) ?
Keap1-Nrf2 PPI: inactive; GLD-1 TGE inh: inactive; Bcl-xL primary: inactive; MCL1 BIM primary: inactive; E coli Lon inh: inactive; LANA DNA inh: inactive
